Key:
Assay in all cases: PBM binding z-score (relative to random genomic background probes); higher = stronger binding; sequences stand for … in GC…GCGATTGACAGCGTAGAATGAAGG
[1] = test system: FXR:RXRa (NR concentration 270 nM, RXRa partner concentration 90 nM)
Outline: (§1)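 Each nuclear receptor dimer, without ligand, was incubated for 1 h on custom Agilent 4×180K protein-binding microarrays. Binding was detected with antibodies against each partner (one per run), and scanned fluorescence was regression-normalized. The binding z-scores are referenced to random human genomic background probes.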

[2] = test system: LXRa:RXRa (NR concentration 270 nM, RXRa partner concentration 90 nM)
Outline: as §1

[3] = test system: LXRa homodimer (NR concentration 270 nM)
Outline: as §1

[4] = test system: LXRb:RXRa (NR concentration 270 nM, RXRa partner concentration 90 nM)
Outline: as §1

[5] = test system: LXRb homodimer (NR concentration 270 nM)
Outline: as §1

[6] = test system: PPARa:RXRa (NR concentration 270 nM, RXRa partner concentration 90 nM)
Outline: as §1

[7] = test system: PPARg:RXRa (NR concentration 180 nM, RXRa partner concentration 90 nM)
Outline: as §1

[8] = test system: PPARg:RXRa 270nM:90nM, anti-RXR (NR concentration 270 nM, RXRa partner concentration 90 nM)
Outline: as §1

[9] = test system: PPARg:RXRa 30nM:10nM, anti-RXR (NR concentration 30 nM, RXRa partner concentration 10 nM)
Outline: as §1

[10] = test system: PPARg:RXRa 90nM:30nM, anti-RXR (NR concentration 90 nM, RXRa partner concentration 30 nM)
Outline: as §1

[11] = test system: PPARg:RXRa DBDmut IVT, anti-RXR (DBD mutation: RXRa K156A/R161A, NR concentration 270 nM, RXRa partner concentration 90 nM)
Outline: as §1

[12] = test system: PPARg:RXRa IVT, anti-PPARg (NR concentration 270 nM, RXRa partner concentration 90 nM)
Outline: as §1

[13] = test system: PPARg DBDmut:RXRa IVT, anti-PPARg (DBD mutation: PPARg1 K132A/R137A, NR concentration 270 nM, RXRa partner concentration 90 nM)
Outline: as §1

[14] = test system: PPARg DBDmut IVT, anti-PPARg (DBD mutation: PPARg1 K132A/R137A, NR concentration 270 nM)
Outline: as §1

[15] = test system: PPARg homodimer (NR concentration 180 nM)
Outline: as §1

[16] = test system: PXR:RXRa (NR concentration 270 nM, RXRa partner concentration 90 nM)
Outline: as §1

[17] = test system: PXR homodimer (NR concentration 270 nM)
Outline: as §1

[18] = test system: RARa:RXR (NR concentration 270 nM, RXRa partner concentration 90 nM)
Outline: as §1

[19] = test system: RARa homodimer (NR concentration 270 nM)
Outline: as §1

[20] = test system: RARb:RXRa (NR concentration 270 nM, RXRa partner concentration 90 nM)
Outline: as §1

Sequence	PBM binding z-score [1]	PBM binding z-score [2]	PBM binding z-score [3]	PBM binding z-score [4]	PBM binding z-score [5]	PBM binding z-score [6]	PBM binding z-score [7]	PBM binding z-score [8]	PBM binding z-score [9]	PBM binding z-score [10]	PBM binding z-score [11]	PBM binding z-score [12]	PBM binding z-score [13]	PBM binding z-score [14]	PBM binding z-score [15]	PBM binding z-score [16]	PBM binding z-score [17]	PBM binding z-score [18]	PBM binding z-score [19]	PBM binding z-score [20]
TGAATGAGGTTAAAGATCAGGAAACGTGGCGTCG	3.12	2.5	-0.309	1.69	-0.0435	4.49	5.58	6.34	4.41	6.93	2.17	3.35	0.769	0.42	1.22	2.17	-0.325	3.49	-0.294	1.94
CCTCGGAGAACAGAAGGTCAGAGCTGTCCGCTTT	1.13	1.7	0.757	1.3	-0.0418	1.85	-0.162	0.587	-0.776	0.369	0.0999	-0.304	-1.44	-1.47	1.67	1.44	0.0963	1.92	0.634	2.42
GCAGACAGGTGAAATGCAGGTAACTCAGGGTGGC	-0.157	0.0887	-0.625	-0.157	-0.898	1.23	0.71	0.196	-0.445	0.00263	1.43	1.14	-0.233	-1.24	-0.0768	-0.249	0.00173	0.324	-0.661	0.683
CCGAGTAGGATATGGGGCATTCAGGCAACGGTGA	-0.328	-0.279	-0.104	-0.307	-0.496	1.11	1.26	2.01	0.579	1.45	2.05	2.81	-0.179	-0.813	0.55	-0.236	-0.112	-0.0398	0.174	-0.0937
CTTCCAAGGTGAACAAGGTCGTTGATTACTATTC	1.17	1.18	0.234	1.67	-0.522	2.49	0.855	1.31	0.0258	0.487	2.37	2.58	0.501	-0.605	0.985	2.6	1.19	1.97	-0.158	2.18
CGAACGAGTGCATGAGTTGATAGCAAATGCCGAT	-0.259	-0.143	-0.369	-0.0215	-0.861	0.127	0.68	0.262	-0.00177	-0.142	-0.266	-0.442	-0.401	0.0555	-0.0589	0.62	0.717	0.133	-0.713	0.209
ACTAGTTGGTCAGCTGAGGTCACACATAATTCGG	3.42	3.14	2.03	3.37	1.17	3.6	1.8	2.34	0.875	1.62	1.85	2.53	0.818	1.05	2.38	5.42	1.87	4.34	1.21	3.51
CCTACTGGGCCATTCAGAGGTCAGTGATCATATG	0.991	1.94	2.35	1.78	-0.442	2.54	1.47	1.99	0.391	1.29	4.58	3.89	-0.582	-0.353	2.08	2.28	0.543	2.64	0.443	2.77
TCGAGTAGGGTAGGGGCATTCAGAATGGCGTCGA	0.264	0.12	0.0875	1.16	1.6	0.956	0.642	1.82	1.02	1.4	1.02	1.33	-0.123	1.32	0.484	0.566	0.395	0.405	0.0821	0.666
TCAGACAGGTGAAGGGAACTCAGGTACGCAGTCG	0.945	0.772	0.0804	0.859	0.193	1.25	0.602	2.23	3.93	2.93	2.87	0.387	-0.0761	-0.559	0.811	0.733	0.499	0.697	0.593	1.04
CAAACTAGGTCACAAAGGTCAAAGTCCGTGCGTA	7.43	6.7	7.48	6.59	3	6.49	10.3	8.31	7.58	8.55	8.59	8.71	2.54	2.7	7.19	6.69	11.9	7.63	4.27	5.46

Source: the supplement of paper PMC6555819
